PBM binding z-score data for 39 sequences are collected here from the supplement of paper PMC6555819.

The experiment concerns RXRa homodimer (NR concentration 180 nM). In words: PBM binding z-score (relative to random genomic background probes); higher = stronger binding; sequences stand for … in GC…GCGATTGACAGCGTAGAATGAAGG
In short, it runs like this:
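For binding z-scores, the reference was random background probes on custom Agilent 4×180K protein-binding microarrays. These arrays were incubated 1 h with ligand-free nuclear receptor dimers in PBS pH 7.4, 2% milk, 0.02% Triton X-100, 1 mM DTT, 0.2 mg/mL BSA and 0.4 mg/ml salmon testes DNA. Fluorescence was scanned after antibody detection of each partner (one per run) and regression-normalized.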
In turn, CCGAGTAGGTTACGAGCGGGCATTCAGTGCGAAT registered a PBM binding z-score of 0.313.

Take CCGAGTAGGTTACGAGGGGGCATTAAGTGCGAAT: the PBM binding z-score came to 2.14.

In turn, ATATGTAGGCTAGGGTCATTCAGAAAGTAGGGAA came in with a PBM binding z-score of 4.11.

Sequence CTCGAAAGGTCGGTTGAGGTCAGTATACGGATAA returned a PBM binding z-score of 4.02.

Consider CGAACTAGGTCACCAGGACAGTCAAGAGGTTGGA, for which the PBM binding z-score came to 3.33.

For the sequence TCATATAGGTGAAAGGTGAAAGTCGGTGTGGTAA, the PBM binding z-score came out at 4.53.

In turn, ATATGTAGCTTAAGGGTCATTCAGGTTGGTTCGC displayed a PBM binding z-score of 4.27.

GCTGCTAGGTCAGGTTGGTCAGCTAACGGGTACG: the PBM binding z-score was 0.927.

ATACGTAGGTTACATCCGGGTCATTCAGGCTATG showed a PBM binding z-score of 3.06.

With CTATGTAGGTTAAGGAGGTCATTCAGTTTGAAAG, the PBM binding z-score was found to be 4.07.

Sequence CTATGAAGGTTAAGGGGGTCATTCAGTTTGAAAG registered a PBM binding z-score of 6.52.

In the case of CGAACTAGGTCACCCGGACAGTGAAGAGGTTGGA, the PBM binding z-score came to 2.93.

TAGCCTAGGTCATAGGCCAGTATACCACGCGAAC had a PBM binding z-score of 3.51.

In the case of TCGAGTAGGTTACGGGGGCGTTCAGGGATGAAGA, the PBM binding z-score amounted to 2.05.

As for CGAACTAGGTCAAATGACAGTGAAAGGCGACGTA, the PBM binding z-score stood at 3.11.

ATATGGAGGTTAAGGGTCATTCAGGTTGGTTCGC: the PBM binding z-score came to 7.76.

CCTACTGGGCCAAGCTCATTGATCAGTCAAAGCA had a PBM binding z-score of -0.732.

AGTCAAAGTTCATCAAGGTAACGTAAGATATGCT came in with a PBM binding z-score of 4.81.

ACAGACAGGTGAGTGAAGGTCACTCAGCTGGACG came in with a PBM binding z-score of 2.89.

In the case of TCGAGTAGGTTACGGGGGCCTTCAGGGATGAAGA, the PBM binding z-score turned out to be 1.47.

The sequence CAAACTAGGTCACCGGAAAGTCAAAGTCCGCATG registered a PBM binding z-score of 3.89.

Take CGAACTAGGTCAACAGGACAGTGAAGAGGTTGGA: the PBM binding z-score was 3.09.

Consider CGAACTAGATCACCAGGACAGTGAAGAGGTTGGA, for which the PBM binding z-score was found to be 0.0064.

Regarding CCGAGTAGGTTACGAGGGGACATTCAGTGCGAAT, the PBM binding z-score stood at 0.907.

For CTGAGTAGGTTACGAGGGGGCATTCAGTGCGAAT, the PBM binding z-score was determined as 1.72.

ATATGTAGGTTAGGGTGATTCAGAAAGTAGGGAA returned a PBM binding z-score of 1.02.

The sequence CCTAGTGGGCCAAAGGTCATTGATTCCAATGCTC gave a PBM binding z-score of 6.9.

For CTATGTAGGTTAAGGGGGTCATCCAGTTTGAAAG, the PBM binding z-score turned out to be 5.94.

In turn, CTCCAAAGGTCGGTTGAGGTGAGTATACGGATAA had a PBM binding z-score of 2.46.

Sequence TCGAGTAGGTTACGGGGGCATTCATGGATGAAGA came in with a PBM binding z-score of 2.93.

In the case of CACACTAGGTCAAAGGTCAAAGTCGAGCCAACCA, the PBM binding z-score amounted to 10.4.

CCGAGTAGGTTACGAGGGGGCATTCTGTGCGAAT yielded a PBM binding z-score of 1.68.

For CCTAGTGGGTCAGGAGGTCACACACCGGATATGA, the PBM binding z-score was 6.15.

In the case of CCTAGCAGGCCACGGTCACTCAAGCATTTCGCTT, the PBM binding z-score turned out to be 0.221.

Sequence ATCTCTAGGTCAAAGTTCAGTGAATCCCGAGGAT had a PBM binding z-score of 6.97.

The sequence ACTCGGAGGACAAAGGTGAGAGCTACGCCAGTGA displayed a PBM binding z-score of 1.5.

In turn, ATATGAAGGTTATCGGGTCATTCAGTTTGCGCAT showed a PBM binding z-score of 4.02.

GGAACGGGGGCATTCGAGTTGATAGCATGGCGAT: the PBM binding z-score was found to be 2.47.

Regarding CCTAGTTGGTCAGGAGGTCACATACCGGATATGA, the PBM binding z-score amounted to 3.92.
